# Only some compounds are listed: those with a hit (about 1.5% of all), similar ones and a draw of the others.
# CRFBP-R2 block – blocks CRF-induced signaling of the CRF-BP/CRF-R2 complex. 350,000 compounds, 0.59% hits. AID 588475. HEK293 CRF-R2/CRF-BP, CRF-induced calcium fluorescence. inhibition, % at 11.8 µM;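 active means inhibition of the ligand-induced calcium signal above about 50% at the single tested concentration, limit read from the data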
# V-ATPase pHluor – yeast V-ATPase proton transport regulation by pHLuorin; 350,000 compounds, 0.37% hits; S. cerevisiae, pHLuorin cytosolic pH fluorescence; AID 504577; response, % at 10 µM; in the data active means response mostly above about 7.3%, no sharp cut-off; inactive means mostly below about 5.4%; further: actives read high
# CRFR2-BP ag – CRF-BP/CRF-R2 complex agonism; activation, % at 13.2 µM; 350,000 compounds, 0.46% hits; HEK293 CRF-R2/CRF-BP, calcium dye fluorescence (FLIPR); percent of saturating CRF peptide response;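 active means activation of at least 50%, plus an integration ratio under a set limit after plate pattern correction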;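 further: plate controls were neutral control wells without compound for no effect and CRF at EC100 for full effect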
# NTR1 ag – activates human neurotensin receptor 1; AID 493036; P30989; activation, % at 20 µM; NTR1-U2OS beta-arrestin-GFP spot imaging, agonist mode; 330,000 compounds, 0.17% hits;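 active means activation at or above 40% of the spot to cytoplasm intensity ratio, with at least 20 cells analyzed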;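 further: 0% = DMSO without peptide and 100% = 100 nM NTR1 peptide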
# Target sequence (P30989 whole entry, looked up): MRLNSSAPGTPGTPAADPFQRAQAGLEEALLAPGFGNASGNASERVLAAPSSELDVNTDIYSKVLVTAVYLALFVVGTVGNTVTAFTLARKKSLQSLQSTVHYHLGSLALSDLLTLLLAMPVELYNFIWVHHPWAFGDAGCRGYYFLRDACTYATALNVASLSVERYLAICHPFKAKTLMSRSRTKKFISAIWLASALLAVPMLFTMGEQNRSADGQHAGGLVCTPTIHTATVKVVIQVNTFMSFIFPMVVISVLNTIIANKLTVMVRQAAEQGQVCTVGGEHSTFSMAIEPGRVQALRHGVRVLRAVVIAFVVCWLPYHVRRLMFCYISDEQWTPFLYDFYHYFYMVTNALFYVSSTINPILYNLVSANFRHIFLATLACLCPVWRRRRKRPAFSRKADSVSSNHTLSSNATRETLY
# Numbers without * were called inactive; . = not tested or not shown; ! = repeats disagree.
SMILES,CRFBP-R2 block,V-ATPase pHluor,CRFR2-BP ag,NTR1 ag
Cc1nn(C)c(Oc2ccc(Cl)cc2)c1C(=O)O,61.2*,4.2,-0.8,-3.2
C#CCOCCOCCOCCNc1nc(N2CCN(C(=O)CCCCCCCCCCNC(=O)[C@H](CCCCN)n3cc(C[C@@H](C)CC)nn3)CC2)nc(N2CCN(C(=O)CCCCCCCCCCNC(=O)[C@H](CCCCN)n3cc(C[C@@H](C)CC)nn3)CC2)n1,-141.8,8.4,91.5*,.
CCN(CC)c1ccc(/C=C/c2nc3ccccc3s2)cc1,.,.,.,-1.5
COc1ccc(CNC(=O)C(C)Sc2nc3ccccc3c(=O)n2CC2CCCO2)cc1 (stereo unspecified),36.7,-2.5,0.6,-1.2
O=C(CSc1cccc2cccnc12)N/N=C/c1cccc(O)c1,-2.1,-0.1,-0.8,1.1
CCN(CC)c1ccc2cc(S(=O)(=O)c3ccc(Cl)cc3)c(=O)oc2c1,-83.5,1.0,118.1*,-0.7
CCN(C(=O)Cn1cnc2c1c(=O)n(C)c(=O)n2C)C1CCCCC1,-7.0,0.5,-0.2,-0.5
O=C(CCn1c2c(c3ccccc31)CCCC2)NNC(=O)c1ccccc1C(=O)O,-9.0,-3.7,55.5*,0.0
O=S(=O)(NC1CCN(Cc2ccccc2)CC1)c1cccc(S(=O)(=O)N2CCOCC2)c1,31.8,15.2*,-0.1,5.7
Cc1ccc(N2C(=N)/C(=C3/Nc4ccccc4S3)C(c3ccccc3)C2=O)cc1 (stereo unspecified),-8.8,4.4,1.5,.
c1ccc(-c2noc(CN3CCN(c4cnccn4)CC3)n2)cc1,73.6*,-1.6,-0.1,-0.8
CCN(c1ccccc1)c1nc(C#N)nc(N(CC)c2ccccc2)n1,82.7*,-8.2,1.0,11.2
CCS(=O)(=O)Nc1ccc(-c2nc3cccnc3s2)cc1,-15.1,1.1,89.0*,-2.0
Cc1ccc(SCCC(=O)N(C)CC(=O)Nc2c(C)cccc2C)cc1,7.5,2.8,0.4,-0.7
CCCOc1ccc2c(c1)C(=NN=C(N)N)c1cc(OCCC)ccc1-2,-12.2,4.1,0.7,79.8*
O=C(Cc1ccsc1)N1CCN(S(=O)(=O)c2ccccc2F)CC1,-2.9,2.0,0.0,4.7
COc1cc(C=C2C(=O)c3ccccc3C2=O)cc(OC)c1OC,88.4*,-20.1,1.2,2.3
CCOC(=O)C1CN(S(=O)(=O)c2ccc(C)cc2)c2ccccc2O1 (stereo unspecified),1.5,4.9,-0.4,1.1
C[C@H](O)[C@@H]1CN2CCc3c([nH]c4ccccc34)[C@@H]2C[C@@H]1N(C)C(=O)NC1CCCCC1,-9.1,5.4,2.7,.
Oc1ccc(O)c(Cc2nc3ccccc3s2)c1,53.2*,0.1,-0.5,0.1
CCCNC(=O)COc1coc(CN2CCN(c3ccccc3OC)CC2)cc1=O,1.5,2.6,-0.6,-0.8
O=[N+]([O-])c1cccnc1SCc1ccccc1,1.3,-1.3,0.1,-0.2
CC(Cc1ccccc1)NC(=O)CCNNC(=O)c1ccncc1 (stereo unspecified),8.3,3.1,-3.1,.
CCN1CCN(Cc2c(O)ccc3c2O/C(=C\c2ccc(C)cc2)C3=O)CC1,-54.2,1.1,53.9*,-1.5
O=c1nc(Oc2ccccc2)nc2ncccn12,-19.5,1.4,1.6,.
SMILES,CRFBP-R2 block,V-ATPase pHluor,CRFR2-BP ag,NTR1 ag
COc1cc(C(=O)NNC(=S)NC(=O)c2ccccc2C)cc(OC)c1OC,8.4,0.9,19.8,1.8
O=C(NCCCn1ccnc1)c1cccc(S(=O)(=O)N2CCCCCC2)c1,5.5,-2.2,-1.6,-0.5
FC(F)(F)c1cccc(NC(=S)NCc2ccc(Cl)cc2)c1,11.8,-0.7,21.7,2.8
COc1ccc(C2CC(c3ccccc3F)=NN2c2ccc(S(N)(=O)=O)cc2)cc1 (stereo unspecified),0.1,1.9,-1.0,8.5
Cn1c(=O)n(C)c2cc(N3CCOCC3)c(NC(=O)c3ccc(F)cc3)cc21,7.1,-4.5,-1.8,0.5
N#C/C(=C\c1ccc(N2CCCCC2)o1)C(N)=O,-24.7,2.1,35.5,-2.8
O=C(NCc1ccncc1)c1cc(F)c(F)cc1Cl,59.7*,-1.9,-0.2,0.1
O=C(NC(C(=O)N/N=C/c1cccnc1)c1n[nH]c(=O)c2ccccc12)c1ccccc1 (stereo unspecified),-58.5,-1.5,95.9*,-0.5
Cn1c(=O)n(Cc2ccccc2F)c2ccccc21,-15.6,3.4,-1.0,-1.7
CC(C)(C)C(=O)CSc1ncnc2c1cnn2Cc1ccccc1,-3.4,-4.3,6.1,3.5
Cc1cccc(C(=O)N2CCc3ccccc3C2)c1[N+](=O)[O-],85.2*,-0.4,-5.2,-1.1
C=CCn1c(O)c(C(CC)=NCCN2CCOCC2)c(=O)[nH]c1=O,4.4,1.3,-0.5,-1.5
Cc1ccc(NC(=O)C2=C(c3ccccc3)S(=O)(=O)CCS2(=O)=O)cc1,-51.9,-4.4,54.7*,21.5
CCOC(=O)/C(=C\C=C1/Sc2ccccc2N1CC)C(C)=O,-370.1,-1.7,312.6*,.
Cc1ccc2nc(Cl)c3nnnn3c2c1,-39.4,10.0*,3.4,17.1
Cc1ccc(NC(=O)CNc2ccccc2N2CCCC2=O)cc1S(=O)(=O)N1CCCCC1,7.4,-2.2,-2.0,3.1
O=C(N/C(=C\c1ccc(Br)cc1)C(=O)N1CCOCC1)c1ccc([N+](=O)[O-])cc1,-10.4,-0.5,0.9,1.0
CCc1cccc(NC(=S)N(CCCN2CCOCC2)C(C)c2cc3cccc(OC)c3o2)c1 (stereo unspecified),76.5*,-0.1,-1.5,0.4
Cc1cn2c(N)c(C=C3C=C(Cl)C(=O)C(Cl)=C3)c(=O)nc2s1,-131.4,-1.1,117.5*,0.0
Cc1cc(C(C2C(=O)CC(C)(C)CC2=O)C2C(=O)CC(C)(C)CC2=O)cc(C)c1OC(F)F,26.6,3.6,58.7*,-1.8
O=C1Nc2ccccc2N(O)N1c1cc(-c2cccc(Cl)c2)no1,50.1*,0.7,49.2,-0.3
S=c1[nH]c2ccccc2n2c(=S)[nH]nc12,54.9*,-5.7,5.7,1.7
Cc1cc(C)c(C)c(S(=O)(=O)Nc2ccccc2N2CCOCC2)c1C,1.5,-4.1,0.9,5.0
CCN(c1ccccc1)S(=O)(=O)c1ccc(Cl)c(NC(=O)Nc2ccc(Cl)cc2C#N)c1,71.2*,1.8,-0.1,4.6
Nc1cc2[nH]c(=O)c3ccccc3c2cc1[N+](=O)[O-],3.3,0.1,-2.1,.
SMILES,CRFBP-R2 block,V-ATPase pHluor,CRFR2-BP ag,NTR1 ag
COc1cc(OC)cc(C(=O)NC2CC3CCC(C2)N3Cc2ccco2)c1 (stereo unspecified),58.2*,-2.3,-0.5,.
COc1ccc(S(=O)(=O)Nc2ccc3c(c2)C(=O)N([C@H](C)CO)C[C@H](C)[C@@H](CN(C)S(=O)(=O)c2cn(C)cn2)OCCCC[C@H](C)O3)cc1,13.9,1.0,0.2,.
CNc1nc(N)c([N+](=O)[O-])c(NC2CCCCC2)n1,-70.4,1.0,-0.7,6.5
O=C1c2ccccc2C(=O)c2c(O)c(O)cc(O)c21,51.6*,0.8,4.0,-3.0
Oc1ccccc1OCc1nc2ccccc2s1,10.1,3.5,-2.0,-2.6
COc1ccc(C2C3=C(CC(C)(C)CC3=O)Nc3c2c(=O)n(C)c(=O)n3C)cc1OC (stereo unspecified),112.6*,3.0,2.1,-1.6
O=C(NNC(=S)NC1CCCCC1)c1sc2ccccc2c1Cl,12.5,-1.2,5.8,7.1
COc1ccccc1N1CCN(C2CCCN(C(=O)c3cscn3)C2)CC1 (stereo unspecified),1.9,3.0,-0.5,-1.1
